Experimental findings from PubChem BioAssay AID1851 (National Center for Advancing Translational Sciences (NCATS), 2009) are described below.

Where “and” joins values, the source holds several entries; their conditions need not be identical. Identical values can stand only once. Among all 16,000 compounds or so, about 5,700 (36%) were called active. Not shown: some 24% with an inconclusive outcome. The list shows a part of the results. Unmarked numbers belong to inactive results. Calls follow the shape of the dose curve; as a rule, active = well fitted curve in the direction sought with a large enough effect; inconclusive = small, poorly fitted or top-dose-only effect, or effect the other way; inactive = no such curve, though single readings can be large or run the other way.
% is scaled to controls: 0 for no effect and ±100 for the full control effect.

This test deals with Cytochrome P450 1A2 (Homo sapiens) (UniProt P05177). In words: Cytochrome panel assay with activity outcomes. Particulars: recombinant CYP, pro-luciferin dealkylation, luminescence, p450-cyp1a2; series mostly up to 57.1 µM; activity, negative = inhibition: at the top concentration.
Sequence of Cytochrome P450 1A2 (Homo sapiens) (P05177 whole entry, looked up): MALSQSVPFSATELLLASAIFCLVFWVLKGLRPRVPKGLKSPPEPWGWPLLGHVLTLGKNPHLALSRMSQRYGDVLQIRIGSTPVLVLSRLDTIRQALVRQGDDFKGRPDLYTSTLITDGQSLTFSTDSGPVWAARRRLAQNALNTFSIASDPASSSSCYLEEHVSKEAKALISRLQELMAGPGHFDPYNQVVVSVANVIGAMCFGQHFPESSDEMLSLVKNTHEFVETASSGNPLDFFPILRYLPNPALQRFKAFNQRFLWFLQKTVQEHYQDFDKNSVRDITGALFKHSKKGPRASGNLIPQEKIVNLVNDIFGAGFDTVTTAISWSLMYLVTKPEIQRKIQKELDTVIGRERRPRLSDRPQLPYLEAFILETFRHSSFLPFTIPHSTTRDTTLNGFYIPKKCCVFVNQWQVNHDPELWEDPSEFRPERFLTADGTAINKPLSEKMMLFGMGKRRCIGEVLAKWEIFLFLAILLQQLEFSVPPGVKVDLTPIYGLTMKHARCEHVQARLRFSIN
`c1ccc(N2CC[C@@]3(CCCNC3)C2)nc1`: the “activity, negative = inhibition” value is 3.64%.
In the case of `O=C(Oc1ccccc1)N1CCC2(CCCN(Cc3ccccc3)C2)CC1`, the “activity, negative = inhibition” value was -22.8%.
In the case of `O=NN(Cc1ccc(Cl)cc1)[C@@H](C(=O)O)c1ccccc1`, the AC50 is 5.01 µM (active).
For the compound `NC(N)=Nc1ccc2[nH]c3c(c2c1)C[C@]1(O)[C@@H]2Cc4ccc(O)c5c4[C@]1(CCN2CC1CC1)[C@H]3O5`, the “activity, negative = inhibition” value was 9.9%.
Still for that read-out and setting: the figure for `CCN(CC)CCO[C@H]1CC[C@@]2(C)C(=CC[C@@H]3[C@H]2CC[C@]2(C)C(=O)CC[C@H]32)C1` is -19.9%.
For `CCCCC1(CCCC)C(=O)NC(=Nc2cccc(C)c2)NC1=O`, the “activity, negative = inhibition” value is -9.88%.
Take `Cc1ccc(NC(=[OH+])c2cc3ccccc3cc2O)c(C)c1.Cc1ccc(NC(=[OH+])c2cc3ccccc3cc2O)c(C)c1.[Ni]`: the AC50 was 0.251 µM (active).
`CCCCN1C(=O)/C(=C/c2ccc(N(C)C)cc2)C(=O)N(Cc2ccco2)C1=O`: the AC50 was 15.8 µM (active).
For `NCC[C@H](O)C(=O)N[C@H]1C[C@@H](N)[C@@H](O[C@H]2O[C@@H](CN)[C@@H](O)[C@@H](O)[C@@H]2N)[C@@H](O[C@H]2O[C@@H](CO)[C@@H](O)[C@@H]2O)[C@@H]1O`, the “activity, negative = inhibition” value was -8.71% [at 25.6 µM].
On the same count and under the same terms, the figure for `Cc1ccc(-c2nc3ccccc3c(=O)n2-c2ncccc2C)cc1` is -12.2%; for `CCc1ccccc1NC(=S)NC1CC2CCC(C1)N2Cc1ccco1` (stereo not given) it is 6.19%.
As for `NC(=NCCc1ccc(I)cc1)SCCCc1cnc[nH]1`, the AC50 is 15.8 µM (active).
As for `CCOC(=O)N(c1ccccc1)P1(=S)OCCO1`, the AC50 is 20 µM (active).
Take `CC(C)c1ccc(C(O)(C(=O)O)c2ccc(C(C)C)cc2)cc1`: the activity, negative = inhibition was -8.75% [at 11.4 µM].
As for `O=C(O)CSCC(=O)O`, the “activity, negative = inhibition” value is -2.34% [at 11.4 µM].
For `CC(=NCc1ccco1)c1c(O)n(-c2ccccc2)c(=O)[nH]c1=O`, the AC50 is 22.4 µM (active).
Turning to `c1csc(CN2CCC3(CCNCC3)CC2)n1`, the “activity, negative = inhibition” value was 2.27%.
On to `CCc1ccccc1NC(=O)NC1CC2CCC(C1)N2Cc1cccs1` (stereo not given), for which the “activity, negative = inhibition” value is -17.5%.
With `c1ccc2cc(CC3=NCCN3)ccc2c1`, the “activity, negative = inhibition” value is 2.54%.
Consider `C=C1[C@@H](O)C2C=CC[C@H](C)C(=O)[C@@](C)(O)C=C[C@@H](OC(C)=O)[C@@]23C(=O)N[C@H](Cc2ccccc2)[C@@H]3[C@@H]1C` (stereo not given in full), for which the “activity, negative = inhibition” value was -13%.
For the compound `CCN(CC)c1ccc(/C=C2/C(=O)NC(=O)N(CC3CCCO3)C2=O)cc1` (stereo not given), the AC50 is 12.6 µM (active).
With `COC(=O)N1CCC2(CCN(CC(C)C)CC2)CC1`, the “activity, negative = inhibition” value is 14.2%.
Still for that read-out and setting: the figure for `C[N+](C)(C)[C@H](Cc1c[nH]c(=S)[nH]1)C(=O)O` is -18.9% [at 11.4 µM].
For the compound `C[C@H](N)[C@H](O)c1ccc(O)c(O)c1`, the AC50 – broadly, the midpoint of the concentration-response curve, whichever way the signal moves – was “inactive”.
`Cn1c(O)c(C(c2ccccn2)c2c(O)n(C)c(=S)n(C)c2=O)c(=O)n(C)c1=S`: the “activity, negative = inhibition” value was 3.65%.
As to `CN1C(=O)C(=Cc2ccc(N3CCCCC3)o2)C(=O)N(C)C1=S`, the AC50 was 1.58 µM (active).
As to `N=C(N)n1cc(/C=N\N=C(N)N)cn1`, the activity, negative = inhibition is 7.8% [at 2.29 µM].
With `CC(=O)[C@@H]1CC[C@@H]2[C@@H]3CC=C4C[C@H](OS(=O)(=O)O)CC[C@@]4(C)[C@H]3CC[C@]21C`, the “activity, negative = inhibition” value was -7.33%.
As to `c1ccc([C@H]2CNCc3ccccc32)cc1`, the “activity, negative = inhibition” value was -3.66%.
With `CCOP(=O)(OCC)C(NC(C)=O)C(Cl)(Cl)Cl` (stereo not given), the “activity, negative = inhibition” value was 1.98%.
In the case of `NC(=O)c1ncn([C@H]2O[C@@H](CO)[C@@H](O)[C@@H]2O)n1`, the “activity, negative = inhibition” value is 2.01% [at 25.6 µM].
As for `C[C@]12N[C@H](Cc3ccccc31)c1ccccc12`, the AC50 result is “inactive”.
`c1cc(CN2CCC3(CCNCC3)CC2)ccn1`: the “activity, negative = inhibition” value was -15.3%.
Turning to `COCCNC(=S)N1C2CCC1CC(NC(=O)NC13CC4CC(CC(C4)C1)C3)C2` (stereo not given), the “activity, negative = inhibition” value was 18.7%.
Still for that read-out and setting: the figure for `COc1cc2c(cc1OC)[C@]13CC[N@+]4(C)CC5=CCO[C@H]6CC(=O)N2[C@@H]1[C@@H]6[C@@H]5C[C@]34O` is -11.4% [at 2.29 µM].
On to `C[C@H]1CC[C@@]2(NC1)O[C@@H]1C[C@H]3[C@@H]4CC[C@@H]5C[C@@H](O)CC[C@@]5(C)[C@@H]4CC[C@]3(C)[C@@H]1[C@@H]2C`, for which the “activity, negative = inhibition” value was -3.92% [at 25.6 µM].
Same read-out and setting: the figure for `Cc1ccc(S(=O)(=O)NCC2CCC(C(=O)N3CCC4(CC3)OCCO4)CC2)cc1` (stereo not given) is -4.19%; for `CC(C)NC(=O)N1CCC2(CC1)CCN(C(=O)Oc1ccccc1)CC2` it is 3.33%.
Consider `CNC[C@H](O)c1ccc(O)c(OC)c1`, for which the “activity, negative = inhibition” value was -0.882% [at 25.6 µM].
For the compound `COc1ccc2[nH]cc(CCN)c2c1`, the AC50 is 1.58 µM (active).
As to `c1ccc(CN2CCCC3(CCNCC3)C2)cc1`, the “activity, negative = inhibition” value was -1.46%.
For `O=C(c1csnn1)N1CCC2(CC1)CN(Cc1ccncc1)C2`, the AC50 is 10 µM (active).
Regarding `COC(=O)[C@H]1C(=O)c2ccccc2O[C@@](C(=O)OC)(c2ccccc2)[C@@H]1c1ccccc1`, the “activity, negative = inhibition” value is 6.39% [at 11.4 µM].
Still for that read-out and setting: the figure for `COc1ccc2cc1Oc1ccc(cc1)C[C@H]1c3cc(c(OC)cc3CCN1C)Oc1c(OC)c(OC)cc3c1[C@@H](C2)N(C)CC3` is 2.06% [at 2.29 µM]; for `CNC[C@H](O)c1ccc(OC(=O)C(C)(C)C)c(OC(=O)C(C)(C)C)c1` it is -15% [at 25.6 µM].
In the case of `C=Cn1ccnc1P(=S)(c1nccn1C=C)C1CCCCC1`, the “activity, negative = inhibition” value was -21.2%.
Turning to `c1ccc2c(N3CCNCC3)cccc2c1`, the AC50 was 10 µM (active).
As for `COc1ccccc1CN1CCCC2(CCN(C(=O)Oc3ccccc3)CC2)C1`, the “activity, negative = inhibition” value was -16.8%.
As to `Cc1cc(C)nc(NC2=NCCS2)n1`, the AC50 was 12.6 µM (active).
On the same count and under the same terms, the figure for `COc1cc(C[C@H](C)N)c(OC)cc1I` is 6.31 µM (active) and 12.6 µM (active).
